# Measurements reported in the supplement of paper PMC8728848.
# The full list was thinned out, with the strongest signals kept by preference.
# Key:
# Test in all cases: glycan array binding signal (z-score within array); higher = stronger binding
# Conditions in all cases: glycan notation: IUPAC condensed, linker removed
# [1] = target: GlcNAc(a1-4)Gal(b1-4)GlcNAc
# Method in brief: (§1)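 Glycan array data were curated from 3228 arrays in the Consortium for Functional Glycomics database and kept only where the protein sequence was available. Glycan names were converted to IUPAC-condensed notation, and columns mapping to the same glycan were averaged. The binding signal is a within-array Z-score, averaged across arrays of the same protein sequence at different concentrations or buffers and across linkers. Negative Z-scores can be read as non-binding.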
# [2] = target: GlcNAc(a1-4)Gal(b1-4)GlcNAc(b1-3)Gal(b1-4)[Fuc(a1-3)]GlcNAc(b1-3)Gal(b1-4)[Fuc(a1-3)]GlcNAc
# Method in brief: as §1
# [3] = target: GlcNAc(b1-2)Man(a1-3)[GlcNAc(b1-2)Man(a1-6)]Man(b1-4)GlcNAc(b1-4)GlcNAc
# Method in brief: as §1
# [4] = target: GlcNAc(b1-2)[GlcNAc(b1-4)]Man(a1-3)[GlcNAc(b1-4)][GlcNAc(b1-2)[GlcNAc(b1-6)]Man(a1-6)]Man(b1-4)GlcNAc(b1-4)GlcNAc
# Method in brief: as §1
# [5] = target: GlcNAc(b1-3)Gal(b1-4)GlcNAc
# Method in brief: as §1
# [6] = target: GlcNAc(b1-3)Gal(b1-4)GlcNAc(b1-2)Man(a1-3)[GlcNAc(b1-3)Gal(b1-4)GlcNAc(b1-2)Man(a1-6)]Man(b1-4)GlcNAc(b1-4)GlcNAc
# Method in brief: as §1
# [7] = target: GlcNAc(b1-3)Gal(b1-4)GlcNAc(b1-3)GalNAc
# Method in brief: as §1
# [8] = target: GlcNAc(b1-3)Gal(b1-4)GlcNAc(b1-6)[GlcNAc(b1-3)]Gal(b1-4)GlcNAc
# Method in brief: as §1
# [9] = target: GlcNAc(b1-4)GlcNAc(b1-4)GlcNAc(b1-4)GlcNAc(b1-4)GlcNAc(b1-4)GlcNAc
# Method in brief: as §1
# [10] = target: GlcNAc6S(b1-3)Gal(b1-4)GlcNAc
# Method in brief: as §1
# Man(a1-2)Man(a1-3)Man = target: Man(a1-2)Man(a1-3)Man
# Method in brief: as §1
# [11] = target: Man(a1-3)[Man(a1-6)]Man(a1-6)[Man(a1-3)]Man(b1-4)GlcNAc(b1-4)GlcNAc
# Method in brief: as §1
# [12] = target: Neu5Ac(a2-3)Gal(b1-3)GlcNAc(b1-2)Man
# Method in brief: as §1
# [13] = target: Neu5Ac(a2-3)Gal(b1-3)GlcNAc(b1-2)Man(a1-3)[GlcNAc(b1-4)][Neu5Ac(a2-3)Gal(b1-3)GlcNAc(b1-2)Man(a1-6)]Man(b1-4)GlcNAc(b1-4)GlcNAc
# Method in brief: as §1
# [14] = target: Neu5Ac(a2-3)Gal(b1-3)GlcNAc(b1-3)Gal(b1-3)GlcNAc
# Method in brief: as §1
# [15] = target: Neu5Ac(a2-3)Gal(b1-3)[Fuc(a1-4)]GlcNAc(b1-3)Gal(b1-4)[Fuc(a1-3)]GlcNAc
# Method in brief: as §1
# [16] = target: Neu5Ac(a2-3)Gal(b1-3)[Neu5Ac(a2-6)]GlcNAc(b1-3)[Fuc(a1-3)[Gal(b1-4)]GlcNAc(b1-6)]Gal(b1-4)Glc
# Method in brief: as §1
# [17] = target: Neu5Ac(a2-3)Gal(b1-3)]Neu5Ac(a2-3)Gal(b1-4)]GlcNAc
# Method in brief: as §1
# [18] = target: Neu5Ac(a2-3)Gal(b1-4)GlcNAc(b1-2)Man(a1-3)[GlcNAc(b1-4)][Neu5Ac(a2-3)Gal(b1-4)GlcNAc(b1-2)Man(a1-6)]Man(b1-4)GlcNAc(b1-4)GlcNAc
# Method in brief: as §1
# [19] = target: Neu5Ac(a2-3)Gal(b1-4)GlcNAc(b1-2)[Neu5Ac(a2-3)Gal(b1-4)GlcNAc(b1-6)]Man(a1-6)[Neu5Ac(a2-3)Gal(b1-4)GlcNAc(b1-2)Man(a1-3)]Man(b1-4)GlcNAc(b1-4)GlcNAc
# Method in brief: as §1
# [20] = target: Neu5Ac(a2-3)Gal(b1-4)GlcNAc(b1-6)[Neu5Ac(a2-3)Gal(b1-3)]GalNAc
# Method in brief: as §1
# [21] = target: Neu5Ac(a2-3)Gal(b1-4)[Fuc(a1-3)]GlcNAc(b1-2)Man
# Method in brief: as §1
# Neu5Ac(a2-3)GalNAc = target: Neu5Ac(a2-3)GalNAc
# Method in brief: as §1
# [22] = target: Neu5Ac(a2-6)Gal(b1-4)GlcNAc(b1-2)Man(a1-3)[Man(a1-6)]Man(b1-4)GlcNAc(b1-4)GlcNAc
# Method in brief: as §1
# [23] = target: Neu5Ac(a2-6)Gal(b1-4)GlcNAc(b1-2)Man(a1-6)[GlcNAc(b1-2)Man(a1-3)]Man(b1-4)GlcNAc(b1-4)GlcNAc
# Method in brief: as §1
# [24] = target: Neu5Ac(a2-6)Gal(b1-4)GlcNAc(b1-3)Gal(b1-4)GlcNAc(b1-6)[Gal(b1-3)]GalNAc
# Method in brief: as §1
# [25] = target: Neu5Ac(a2-6)Gal(b1-4)GlcNAc(b1-6)GalNAc
# Method in brief: as §1
# [26] = target: Neu5Ac(a2-6)Gal(b1-4)GlcNAc(b1-6)[Gal(b1-3)]GalNAc
# Method in brief: as §1
# Neu5Ac(a2-8)Neu5Ac = target: Neu5Ac(a2-8)Neu5Ac
# Method in brief: as §1
# [27] = target: Neu5Ac(a2-8)Neu5Ac(a2-3)Gal(b1-3)GalNAc(b1-4)[Neu5Ac(a2-3)]Gal(b1-4)Glc
# Method in brief: as §1
# [28] = target: Neu5Gc(a2-8)Neu5Gc(a2-6)Gal(b1-4)GlcNAc
# Method in brief: as §1
binder,measurement,setting,value
GNL (Galanthus nivalis) (protein) MGHHHHHHHHYGTLENGHWLMVGMSIFSKDRTVELRMQDDGKLAIYYNDHCAWQSTAQQVNNAKGAVMQGDGNFCIYDKNGKATWHTNTAAPSGDSHTFVSVQDDGNLVLYKNNGATPIWSSKSNK,glycan array binding signal (z-score),[1],-0.25
same,glycan array binding signal (z-score),[2],-0.175
same,glycan array binding signal (z-score),[3],8.74
same,glycan array binding signal (z-score),[4],-0.284
same,glycan array binding signal (z-score),[5],-0.226
same,glycan array binding signal (z-score),[6],0.679
same,glycan array binding signal (z-score),[7],-0.013
same,glycan array binding signal (z-score),[8],-0.255
same,glycan array binding signal (z-score),[9],-0.24
same,glycan array binding signal (z-score),[10],-0.28
same,glycan array binding signal (z-score),Man(a1-2)Man(a1-3)Man,-0.18
same,glycan array binding signal (z-score),[11],-0.2
same,glycan array binding signal (z-score),[12],-0.208
same,glycan array binding signal (z-score),[13],-0.228
same,glycan array binding signal (z-score),[14],-0.212
same,glycan array binding signal (z-score),[15],-0.191
same,glycan array binding signal (z-score),[16],-0.137
same,glycan array binding signal (z-score),[17],-0.172
same,glycan array binding signal (z-score),[18],-0.295
same,glycan array binding signal (z-score),[19],-0.159
same,glycan array binding signal (z-score),[20],-0.286
same,glycan array binding signal (z-score),[21],-0.295
same,glycan array binding signal (z-score),Neu5Ac(a2-3)GalNAc,-0.251
same,glycan array binding signal (z-score),[22],5.43
same,glycan array binding signal (z-score),[23],5.03
same,glycan array binding signal (z-score),[24],-0.216
same,glycan array binding signal (z-score),[25],-0.235
same,glycan array binding signal (z-score),[26],-0.133
same,glycan array binding signal (z-score),Neu5Ac(a2-8)Neu5Ac,-0.189
same,glycan array binding signal (z-score),[27],-0.285
same,glycan array binding signal (z-score),[28],-0.194
